Test results from PubChem BioAssay AID1159580 (chemical genetic matrix, 2015).
Hit rate of the full screen: of about 5,500 compounds, about 2,000 (36%) were called active. Inconclusive results (about 18%) are left out. Rule as the data show it: active = normalized growth mostly below about 0.91 (no sharp cut-off); inconclusive = no clear call, values can overlap the other calls; inactive = mostly above about 0.92. The list shows a part of the results.

Experiment: chemical genetic growth profiling, strain panel (AID 1159580);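 also: tested at 20 µM; growth read once vehicle control cultures reached saturation at 30 °C; 1 = growth at the plate median or of vehicle wells; lower values mean less growth of the strain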
Conditions: growth OD

Measured: normalized growth

CN(C)C(=O)Nc1ccc(Cl)c(Cl)c1
inactive: S. cerevisiae deletion strains, locus YJR075W, strain HOC1, active compounds read low 0.958 | S. cerevisiae deletion strains, locus YKL009W, strain mrt4, active compounds read low 0.97 | S. cerevisiae deletion strains, locus YKL068W, active compounds read low 1 | S. cerevisiae deletion strains, locus YKL085W, strain MDH1 (second series), active compounds read low 1 | S. cerevisiae deletion strains, locus YKL085W, strain MDH1, active compounds read low 1 | S. cerevisiae deletion strains, locus YKL160W, strain elf1, active compounds read low 0.955 | S. cerevisiae deletion strains, locus YKL190W, strain CNB1, active compounds read low 0.996 | S. cerevisiae deletion strains, locus YKR001C, strain vps1, active compounds read low 0.984 | S. cerevisiae deletion strains, locus YKR026C, strain gcn3, active compounds read low 0.993 | S. cerevisiae deletion strains, locus YKR091W, strain srl3, active compounds read low 0.982 | S. cerevisiae deletion strains, locus YLL001W, strain dnm1, active compounds read low 0.901 | S. cerevisiae deletion strains, locus YLL026W, active compounds read low 0.991 | S. cerevisiae deletion strains, locus YLL041C, strain sdh2, active compounds read low 0.994 | S. cerevisiae deletion strains, locus YLR027C, strain aat2, active compounds read low 0.969 | S. cerevisiae deletion strains, locus YLR039C, strain RIC1, active compounds read low 1.04 | S. cerevisiae deletion strains, locus YLR058C, strain SHM2, active compounds read low 0.991 | S. cerevisiae deletion strains, locus YLR102C, strain apc9, active compounds read low 1 | S. cerevisiae deletion strains, locus YLR113W, strain HOG1, active compounds read low 0.909 | S. cerevisiae deletion strains, locus YLR221C, strain rsa3, active compounds read low 0.963 | S. cerevisiae deletion strains, locus YLR258W, strain gsy2, active compounds read low 0.984 | S. cerevisiae deletion strains, locus YLR262C, strain YPT6 (second series), active compounds read low 0.996 | S. cerevisiae deletion strains, locus YLR262C, strain YPT6, active compounds read low 1.01 | S. cerevisiae deletion strains, locus YLR268W, strain sec22, active compounds read low 0.988 | S. cerevisiae deletion strains, locus YLR320W, strain mms22, active compounds read low 0.98 | S. cerevisiae deletion strains, locus YLR330W, strain CHS5, active compounds read low 0.994 | S. cerevisiae deletion strains, locus YLR342W, strain FKS1 (second series), active compounds read low 0.983 | S. cerevisiae deletion strains, locus YLR342W, strain FKS1, active compounds read low 0.985 | S. cerevisiae deletion strains, locus YLR357W, strain rsc2, active compounds read low 0.969 | S. cerevisiae deletion strains, locus YLR370C, strain arc18, active compounds read low 0.965 | S. cerevisiae deletion strains, locus YLR371W, strain rom2, active compounds read low 1 | S. cerevisiae deletion strains, locus YLR384C, strain iki3, active compounds read low 1.01 | S. cerevisiae deletion strains, locus YLR418C, strain cdc73, active compounds read low 0.85 | S. cerevisiae deletion strains, locus YML016C, strain PPZ1, active compounds read low 0.993 | S. cerevisiae deletion strains, locus YML032C, strain rad52, active compounds read low 0.994 | S. cerevisiae deletion strains, locus YML120C, strain ndi1, active compounds read low 0.985 | S. cerevisiae deletion strains, locus YML124C, strain tub3, active compounds read low 1 | S. cerevisiae deletion strains, locus YMR058W, strain fet3, active compounds read low 0.992 | S. cerevisiae deletion strains, locus YMR078C, strain ctf18, active compounds read low 0.999 | S. cerevisiae deletion strains, locus YMR125W, strain sto1, active compounds read low 1.04 | S. cerevisiae deletion strains, locus YMR129W, active compounds read low 0.991 | S. cerevisiae deletion strains, locus YMR205C, strain PFK2, active compounds read low 0.917 | S. cerevisiae deletion strains, locus YMR223W, strain ubp8, active compounds read low 0.987 | S. cerevisiae deletion strains, locus YMR231W, strain pep5, active compounds read low 1 | S. cerevisiae deletion strains, locus YMR263W, strain SAP30, active compounds read low 0.956 | S. cerevisiae deletion strains, locus YMR307W, strain GAS1, active compounds read low 0.812 | S. cerevisiae deletion strains, locus YNL067W, strain RPL9B, active compounds read low 0.986 | S. cerevisiae deletion strains, locus YNL071W, strain lat1, active compounds read low 0.982 | S. cerevisiae deletion strains, locus YNL128W, strain TEP1, active compounds read low 0.993 | S. cerevisiae deletion strains, locus YNL153C, strain GIM3, active compounds read low 0.996 | S. cerevisiae deletion strains, locus YNL183C, strain NPR1, active compounds read low 0.939 | S. cerevisiae deletion strains, locus YNL209W, strain ssb2, active compounds read low 0.972 | S. cerevisiae deletion strains, locus YNL233W, strain BNI4, active compounds read low 0.97 | S. cerevisiae deletion strains, locus YNL248C, strain rpa49, active compounds read low 1.02 | S. cerevisiae deletion strains, locus YNL250W, strain rad50, active compounds read low 1.01 | S. cerevisiae deletion strains, locus YNL271C, strain bni1, active compounds read low 1 | S. cerevisiae deletion strains, locus YNL298W, strain CLA4, active compounds read low 0.998 | S. cerevisiae deletion strains, locus YNL307C, strain MCK1, active compounds read low 0.935 | S. cerevisiae deletion strains, locus YNL322C, strain KRE1 (second series), active compounds read low 0.969 | S. cerevisiae deletion strains, locus YNL322C, strain KRE1, active compounds read low 1 | S. cerevisiae deletion strains, locus YNR049C, strain mso1, active compounds read low 0.987 | S. cerevisiae deletion strains, locus YNR052C, strain pop2, active compounds read low 1.03 | S. cerevisiae deletion strains, locus YOL006C, strain TOP1, active compounds read low 0.862 | S. cerevisiae deletion strains, locus YOL012C, strain htz1 1.04 | S. cerevisiae deletion strains, locus YOL147C, strain pex11, active compounds read low 1 | S. cerevisiae deletion strains, locus YOR001W, strain rrp6, active compounds read low 1 | S. cerevisiae deletion strains, locus YOR061W, strain CKA2, active compounds read low 1 | S. cerevisiae deletion strains, locus YOR069W, strain VPS5, active compounds read low 1 | S. cerevisiae deletion strains, locus YOR070C, strain gyp1, active compounds read low 0.997 | S. cerevisiae deletion strains, locus YOR080W, strain dia2, active compounds read low 1.01 | S. cerevisiae deletion strains, locus YOR083W, strain WHI5, active compounds read low 0.927 | S. cerevisiae deletion strains, locus YOR106W, strain vam3, active compounds read low 0.919 | S. cerevisiae deletion strains, locus YOR136W, strain idh2, active compounds read low 0.997 | S. cerevisiae deletion strains, locus YOR144C, strain elg1, active compounds read low 1.01 | S. cerevisiae deletion strains, locus YOR184W, strain ser1, active compounds read low 0.929 | S. cerevisiae deletion strains, locus YOR231W, strain MKK1, active compounds read low 0.991 | S. cerevisiae deletion strains, locus YOR265W, strain rbl2, active compounds read low 0.992 | S. cerevisiae deletion strains, locus YOR270C, strain vph1, active compounds read low 0.925 | S. cerevisiae deletion strains, locus YOR290C, strain snf2, active compounds read low 0.926 | S. cerevisiae deletion strains, locus YOR316C, strain cot1, active compounds read low 1 | S. cerevisiae deletion strains, locus YPL051W, strain arl3, active compounds read low 0.956 | S. cerevisiae deletion strains, locus YPL055C, strain LGE1, active compounds read low 0.95 | S. cerevisiae deletion strains, locus YPL078C, strain atp4, active compounds read low 0.988 | S. cerevisiae deletion strains, locus YPL106C, strain sse1, active compounds read low 0.981 | S. cerevisiae deletion strains, locus YPL240C, strain hsp82, active compounds read low 0.982 | S. cerevisiae deletion strains, locus YPL241C, strain CIN2, active compounds read low 1 | S. cerevisiae deletion strains, locus YPL256C, strain CLN2, active compounds read low 0.975 | S. cerevisiae deletion strains, locus YPR119W, strain clb2, active compounds read low 0.996 | S. cerevisiae deletion strains, locus YPR141C, strain kar3, active compounds read low 1 | S. cerevisiae deletion strains, locus YPR163C, strain tif3, active compounds read low 1 | S. cerevisiae deletion strains, locus YPR167C, strain met16, active compounds read low 0.999 | S. cerevisiae deletion strains, strain wtn01, active compounds read low 0.994 | S. cerevisiae strains, strain wild type, active compounds read low 0.995
